The values that follow come from the supplement of paper PMC6555819.

The assay deals with PPARa:RXRa (NR concentration 270 nM, RXRa partner concentration 90 nM). In words: PBM binding z-score (relative to random genomic background probes); higher = stronger binding; sequences stand for … in GC…GCGATTGACAGCGTAGAATGAAGG
In short, it runs like this: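 The probes on custom Agilent 4×180K protein-binding microarrays were double-stranded, with 34-nt variable regions bearing direct-repeat seeds, single-nucleotide variants, half-site ablations and random human genomic background sequences. Incubation lasted 1 h with ligand-free nuclear receptor dimers in PBS pH 7.4, 2% milk, 0.02% Triton X-100, 1 mM DTT, 0.2 mg/mL BSA and 0.4 mg/ml salmon testes DNA. Antibodies against each partner (one per run) detected bound dimers, and fluorescence scans were regression-normalized. Binding z-scores take the random background probes as reference.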
As to AATACATGGTCACTAGGCCAGAGTAGGTACGAAT, the PBM binding z-score was found to be 0.587. The value for CCGACTTGGGCAGAAAGGTTACCATACCATCCGG was 1.44; that for ATCTCTAGGTAAAGTTCACTGAAAGATCGATAGA was 3.64; that for CCTTACGGGTCACGAGGTTATGGCACGACGAGCG was 5.94. The value for GGTACGAGGGCAAGTTGATAGCAGAGTTTGATGG was 1.02.

ATCTCTAGGTAACCAAGGTCAGTGAATGCCGAAC yielded a PBM binding z-score of 2.72. The value for GCATATAGGTAATACAAGGTGAGAGTCCGATTGT was 0.92; that for CAAACTAGGTCACCGGAAGGTCAACGTCCGCATG was 6.13.

In the case of AGAACGAGGGCAAGCTGAGTTGATAGCAGAGTAG, the PBM binding z-score was 1.4. In turn, CCGACTGGGGCATAAAGTTACCATAAGCCAGCCC yielded a PBM binding z-score of 0.0732.

With TCATATAGGTAAACGCTAGGTGAAAGTCCGATCT, the PBM binding z-score was determined as 1.7. The figure for ATACCAAGTTGATCGTGAGGTCGTTGATACTAAC is 1.22.

Sequence TTACCAAGGTGAGCAGAGGTCGTTGATCCAACTC showed a PBM binding z-score of 2.38. Regarding ATCTCTCGGTAACCAAGTTCAGTGAATGCCGAAC, the PBM binding z-score stood at 0.668.

Sequence TCTAGTTGGTCACGGAGGTCAGACACGACGGGTA registered a PBM binding z-score of 2.88. The value for GCATATAGGTAATGCAAGGTGAAAGTCCGATTGT was 1.74; that for TAGCCTAGGTCAGATGGGGCCAGTATACGCTATA was 1.78; that for ATCTCTAGGTACAGTTCAGTGAAAGATCGATAGA was 0.51. The figure for CCTGCTAGGTCGTGGTCAGCTAATCTACAGTATG is 0.699.

Take CCGACTGGGTCATAAGGTTACCATAAGCCAGCCC: the PBM binding z-score is 4.14. The value for GATACAGGGTCAGCTAGAGGCCAGTGTATGGAAA was 4.11. For CAAACTAGCTCAAAGGTCAAAGTCGAGCCAACCA, the PBM binding z-score is 6.14.
